Compound activity (PubChem BioAssay)
BCLXL inh = inhibitors of human Bcl-xL. Q07817. GST-Bcl-xL / FITC-Bim BH3 peptide fluorescence polarization. inhibition, % at 10.9 µM. 320,000 tested, 0.7% active;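 active = inhibition above the mean of all tested compounds plus 3 SD, cutoff set per campaign, cut at about 30% in these data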;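 note: 0% = DMSO wells and 100% = unlabeled Bim-BH3 peptide competitor; inhibitors lower millipolarization by displacing the labeled peptide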
Target sequence (Q07817 whole entry, looked up): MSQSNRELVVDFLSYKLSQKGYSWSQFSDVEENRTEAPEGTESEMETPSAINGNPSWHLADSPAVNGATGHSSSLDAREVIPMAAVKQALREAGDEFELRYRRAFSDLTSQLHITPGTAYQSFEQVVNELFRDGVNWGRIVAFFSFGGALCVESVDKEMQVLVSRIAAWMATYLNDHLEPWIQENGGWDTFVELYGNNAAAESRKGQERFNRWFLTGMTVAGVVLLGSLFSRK
Mcl1 Bid PPI = disrupts binding of human Mcl-1 to Bid peptide; TR-FRET Mcl-1/Bid-Dy647 peptide binding, 1536-well; Q07820; inhibition, % at 21.7 µM; 220,000 tested, 0.97% active; AID 1021;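 active = compounds that cut the binding signal by more than half at the single screening dose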;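 note: His-tagged Mcl-1 with europium anti-His antibody binding Bid BH3 peptide; 0% = Mcl-1 plus peptide wells and 100% = peptide-only wells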
Target sequence (Q07820 whole entry, looked up): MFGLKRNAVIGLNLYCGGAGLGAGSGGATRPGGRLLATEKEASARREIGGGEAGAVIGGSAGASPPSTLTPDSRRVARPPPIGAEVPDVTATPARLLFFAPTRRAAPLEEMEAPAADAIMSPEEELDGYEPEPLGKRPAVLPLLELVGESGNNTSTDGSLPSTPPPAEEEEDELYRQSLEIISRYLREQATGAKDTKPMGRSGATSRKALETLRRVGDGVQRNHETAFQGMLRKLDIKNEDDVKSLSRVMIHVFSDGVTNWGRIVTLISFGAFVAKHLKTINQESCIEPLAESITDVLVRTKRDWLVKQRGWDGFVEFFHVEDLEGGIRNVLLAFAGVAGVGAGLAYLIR
MCL1-BIM inh = inhibitors of human MCL1 binding to BIM-BH3 peptide; GST-MCL1 / FITC-Bim-BH3 fluorescence polarization; inhibition, % at 10.9 µM; 320,000 tested, 0.68% active; AID 2057;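 active = inhibition above the mean inhibition of all tested compounds plus 3 SD, set per campaign, cut at about 40% in these data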;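 note: 0% = DMSO wells and 100% = unlabeled Bim-BH3 peptide control; higher means more loss of mP so more displacement of Bim peptide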
Mcl-1 Bim block = human Bim-Mcl-1 interaction inhibition; Q07820; Bead-based flow cytometry, Bim peptide-Mcl-1 binding; 190,000 tested, 0.1% active; inhibition, % at 10 µM; in the data active = inhibition above about 40%;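 note: 0% = no compound tracer wells and 100% = peptide blocker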
GLD-1 TGE inh = GLD-1-TGE RNA interaction inhibition (C. elegans); Q17339; purified GLD-1 + fluorescein TGE RNA, fluorescence polarization; inhibition, % at 5.96 µM; 320,000 tested, 0.44% active; AID 2280;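 active = percent inhibition above a per-plate cutoff, the plate mean of test compounds plus 3 SD, cut at about 30% in these data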;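 note: 0% = DMSO wells with GLD-1 and probe and 100% = wells lacking GLD-1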
Mcl1 Noxa PPI = disrupts binding of human Mcl-1 to Noxa peptide. TR-FRET Mcl-1/Noxa peptide binding, 2 h. inhibition, % at 21.7 µM. 220,000 tested, 1.5% active. AID 1022;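 active = compounds that cut the protein-peptide binding signal by more than 50% relative to plate controls in a single-dose test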;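 note: His-tagged Mcl-1 with rhodamine Noxa BH3 peptide and terbium anti-His antibody; 0% = Mcl-1 plus Noxa peptide wells and 100% = peptide-only wells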
Numbers without * were called inactive; / = not tested or not shown. An excerpt weighted towards active compounds, which were near 2.3% of everything screened.

SMILES	BCLXL inh	Mcl1 Bid PPI	MCL1-BIM inh	Mcl-1 Bim block	GLD-1 TGE inh	Mcl1 Noxa PPI
O=C(NCc1ccco1)Nc1ccc2nsnc2c1	4	0	-12	3	0	16
CC(=O)Nc1ccc(Oc2ccc(S(=O)(=O)N3CCCC3)cn2)cc1	3	/	3	/	3	/
CN1CCN(c2nc3ccccc3nc2C(C#N)S(=O)(=O)c2ccccc2)CC1 (centres undefined)	8	-38	6	/	7	-4
c1ccc(-c2cc(-c3nn4c(-c5ccco5)nnc4s3)c3ccccc3n2)cc1	9	38	13	4	1	51*
O=[N+]([O-])c1cc(/C=N/n2c(-c3ccncc3)n[nH]c2=S)ccc1Cl	-31	-50	28	4	4	65*
COC/C=C/C1=CC2=CC(=O)C(C)(OC(=O)c3cnc4ccccc4n3)C(=O)C2=CN1c1ccc(CO)cc1 (centres undefined)	20	/	91*	/	12	/
CCCCN(C(=O)Cn1ncc(Cl)c(Cl)c1=O)c1c(N)n(CC(C)C)c(=O)[nH]c1=O	-1	-1	16	/	1	66*
CCN(CC)CCCNC(=S)N(Cc1cccs1)Cc1cc2cc3c(cc2[nH]c1=O)OCCO3	3	-30	5	39	-2	59*
O=C(NCC1CC1)c1cccc2c1C(=O)c1ccc(N3CCCC3)cc1S2(=O)=O	/	/	/	/	44*	/
CC(=O)Nc1ccc(-c2csc(NC(=O)c3ccc(C)o3)n2)cc1	-3	-3	-3	-4	-3	/
O=C(Nc1nncs1)c1cc(-c2ccco2)nc2ccccc12	/	/	/	/	5	/
Cc1ccc(C(=O)Oc2ccc(C(=O)COC(=O)C3CC(=O)N(Cc4ccco4)C3)cc2)cc1 (centres undefined)	-19	57*	11	0	-7	-216
CC(=O)Nc1sc(NC(=O)c2ccc(Cl)cc2)nc1-c1cccs1	12	-19	7	-1	3	31
O=C(CSc1ccc(-c2ccccn2)nn1)Nc1cccc(F)c1	4	/	8	/	3	/
COc1ccc(C(CC(=O)N2CCOCC2)c2c(OC)cc(OC)c3c(-c4ccccc4)cc(=O)oc23)cc1 (centres undefined)	6	-18	21	/	-1	54*
O=[N+]([O-])c1ccc(Sc2cccc[n+]2[O-])c2nonc12	/	-115	/	/	/	62*
CCC(C)NC(=O)c1csc2c1CCCCC2 (centres undefined)	1	-19	3	-1	-2	16
COc1cc(C(=O)NC2(C(F)(F)F)NC(=O)N(CCCc3ccccc3)C2=O)cc(OC)c1OC (centres undefined)	0	64*	3	-2	7	-3
O=S(=O)(c1ccc(SCCOc2ccc(F)cc2)nc1)N1CCCC1	2	/	5	/	-3	/
COc1cc(OC)nc(Oc2ccccc2C(=O)Oc2cccc(C)c2)n1	0	53*	-4	-7	6	-7
O=[N+]([O-])c1ccc(NC(=S)NCCc2ccc(Cl)cc2)cc1	7	94*	9	-8	5	21
O=C(Oc1ccc(/C=N/Nc2ccccc2)cc1)c1ccccc1	4	-2	5	0	-4	7
CC1(c2ccccc2)CC(C)(C)N2C(=O)/C(=C3\SC(=S)NC3=O)c3cccc1c32 (centres undefined)	10	93*	25	-9	-2	111*
CCC(=O)N1CCCc2cc(S(=O)(=O)N3CCN(c4ccccc4F)CC3)ccc21	-3	6	1	1	-4	65*
COc1cc(OC)cc(-c2n[nH]c(=S)n2-c2ccc3c(c2)OCCO3)c1	-14	-29	-16	-5	-1	51*
SMILES	BCLXL inh	Mcl1 Bid PPI	MCL1-BIM inh	Mcl-1 Bim block	GLD-1 TGE inh	Mcl1 Noxa PPI
COc1ccc(C2=CC3=C(Br)C(=O)C(C)(OC(=O)c4ccc(Cl)nc4)C(=O)C3=CO2)cc1 (centres undefined)	21	-10	26	/	9	53*
O=C(c1cccc(S(=O)(=O)N2CCCC2)c1)N1CCOCC1	7	/	8	/	3	/
Cc1noc(C)c1CN1C(=O)NC(Cc2ccccc2)(Cc2ccccc2)C1=O	-1	4	0	40*	-1	14
O=C(O)c1ccc(N/N=C/c2cn(Cc3ccccc3F)c3ccccc23)cc1	7	-2	5	/	4	59*
Cc1cccc(C)c1N(CC(=O)N1CCCC1)S(C)(=O)=O	2	/	13	/	5	/
CC(=O)c1cccc(OC(=O)C2=CC=CN3CCS(=O)(=O)N=C23)c1	-5	/	-5	/	8	/
CCCONC(=O)Nc1ccccc1[N+](=O)[O-]	2	66*	0	-4	3	-9
CCCn1c(SCC(=O)NC2CCC(C)CC2)n[nH]c1=O (centres undefined)	41*	/	48*	/	10	/
O=C(Nc1cccc2nsnc12)c1ccc(-c2ccc(Br)cc2)o1	-4	63*	-28	-1	-5	27
Cc1cc2ccccn2c1C(=O)c1ccccc1F	-1	/	3	/	2	/
CC(NCC1COc2ccccc2O1)C1COc2ccccc2O1 (centres undefined)	0	/	2	/	-6	/
Cc1ccc2nc(/C(C#N)=C\c3ccc(Oc4ccc(C(F)(F)F)cc4[N+](=O)[O-])cc3)[nH]c2c1	-6	-28	-12	-3	-2	51*
Nc1ccccc1S(=O)(=O)NCCCCc1ccccc1	2	/	1	/	0	/
CCC(=O)Nc1cc(C)c(NC(=O)CCc2ccccc2)cn1	49*	-23	44*	1	37*	-11
CCN(CC)CC(C)OC(=O)c1cc(OC)c(OC)c(OC)c1 (centres undefined)	4	51*	0	-1	6	4
COC(=O)C(Cc1c[nH]c2ccccc12)NC(=O)C1CC1 (centres undefined)	-1	/	3	/	-6	/
COc1ccc(C(=O)c2sc3nc(-c4ccccc4)ccc3c2N)cc1OC	2	59*	-37	15	-26	95*
Fc1ccc(CSc2ccc(-c3ccco3)nn2)cc1	8	61*	10	-4	1	4
CCOC(=O)c1sc(-c2ccc(C(F)(F)F)cc2)nc1O	36*	-6	35	/	12	-4
COc1ccc(C(=O)N(Cc2ccco2)Cc2cccs2)c(O)c1	-1	-14	-8	-2	-2	5
Cc1cc(NS(=O)(=O)c2ccc(NC(=O)Cc3ccc([N+](=O)[O-])cc3)cc2)nc(C)n1	/	/	/	/	-4	/
Cc1ccccc1Nc1nc(N)nc(COC(=O)c2c(C)noc2C)n1	/	/	/	/	-2	/
COc1ccc(N2Cc3cccc(C(=O)O)c3C2=O)cc1	6	-21	37	0	2	79*
O=C(Nc1ccc2nc(-c3ccco3)c(-c3ccco3)nc2c1)NC1CC1	/	29	/	21	/	102*
CC(=O)Nc1scc(C)c1-c1nc2ccccc2s1	-4	-8	-1	/	5	-3
